Results filed as inconclusive are left out. Where a call stands in place of a potency, no number is given. Calls of active or inactive are those of the source. Unless noted, the call rests on the fitted dose curve; in most records, active means well fitted curve in the direction sought with a large enough effect; inconclusive means small, poorly fitted or top-dose-only effect, or another doubt; inactive means no such curve, though single readings can be large; an effect the other way counts as inactive or inconclusive.
Columns and labels:
[1] = qHTS Assay for Identifying Gametocytocidal Compounds (AID 743244);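 further: actives lower the fluorescent signal which means gametocytes are killed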; settings: P. falciparum 3D7 stage III-V gametocytes, alamarBlue, 72 h; max response: stronger effect = lower value
Outline: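 P. falciparum 3D7 stage III–V gametocytes (20,000 cells/well) were exposed to compounds for 72 h at 37 °C, 5% CO2. AlamarBlue was then added for 24 h; decreased resorufin fluorescence (Ex 525/Em 598 nm) indicated loss of viability.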

[2] = P-glycoprotein substrates identified in KB-8-5-11 adenocarcinoma cell line, qHTS therapeutic library screen (AID 1346987); further: nearly all actives have a fitted effect of over 65% in size
Outline: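 Luminescence from CellTiter-Glo, read 5 min after addition, quantified survival of KB-8-5-11 (P-gp-overexpressing) cells exposed to compounds for 72 h. AC50 was derived from concentration-response curves.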

[3] = qHTS for Inhibitors of the Functional Ribonucleoprotein Complex (vRNP) of Lassa (LASV) Arenavirus: LASV Primary Screen - GLuc reporter signal (AID 1347082; calls by dose curve; tested in HEK293 reporter line; further: nearly all actives have a fitted effect of over 60% in size)
[4] = qHTS for Inhibitors of the Functional Ribonucleoprotein Complex (vRNP) of Lassa (LASV) Arenavirus: Viability assay - alamar blue signal for LASV Primary Screen (AID 1347083; calls by dose curve; tested in HEK293 reporter line; further: nearly all actives have a fitted effect of over 80% in size)
[5] = qHTS for Inhibitors of the Functional Ribonucleoprotein Complex (vRNP) of Lymphocytic Choriomeningitis Arenaviruses (LCMV): Viability assay - alamar blue signal for LCMV Primary Screen (AID 1347085; calls by dose curve; tested in HEK293 reporter line; further: nearly all actives have a fitted effect of over 80% in size)
[6] = molecular target: Nucleoprotein (Lymphocytic choriomeningitis virus (strain Armstrong)) (UniProt P09992); assay: qHTS for Inhibitors of the Functional Ribonucleoprotein Complex (vRNP) of Lymphocytic Choriomeningitis Arenaviruses (LCMV): LCMV Primary Screen - GLuc reporter signal (AID 1347086; calls by dose curve; further: nearly all actives have a fitted effect of over 70% in size)
Sequence of Nucleoprotein (Lymphocytic choriomeningitis virus (strain Armstrong)) (P09992 whole entry, looked up): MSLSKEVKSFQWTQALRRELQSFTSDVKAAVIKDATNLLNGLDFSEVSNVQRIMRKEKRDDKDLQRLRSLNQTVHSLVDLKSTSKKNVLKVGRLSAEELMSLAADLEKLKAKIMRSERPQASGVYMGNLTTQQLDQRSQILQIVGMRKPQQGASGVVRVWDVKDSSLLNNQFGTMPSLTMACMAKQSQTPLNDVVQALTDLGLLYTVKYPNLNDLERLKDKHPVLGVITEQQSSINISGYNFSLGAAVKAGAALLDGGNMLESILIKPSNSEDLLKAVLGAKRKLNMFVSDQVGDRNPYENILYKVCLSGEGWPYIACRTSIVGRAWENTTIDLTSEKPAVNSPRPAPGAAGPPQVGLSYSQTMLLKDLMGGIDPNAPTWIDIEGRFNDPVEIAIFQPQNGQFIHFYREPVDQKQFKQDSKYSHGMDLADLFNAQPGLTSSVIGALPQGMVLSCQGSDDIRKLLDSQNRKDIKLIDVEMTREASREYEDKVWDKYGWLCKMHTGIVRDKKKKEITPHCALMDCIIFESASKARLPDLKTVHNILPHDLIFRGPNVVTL

[7] = Primary qHTS for inhibitors of SARS-S pseudo-typed particle cell entry (AID 1479145; calls by dose curve; further: nearly all actives have a fitted effect of over 45% in size)
[8] = Primary qHTS for Huh7 cytotoxicity: counterscreen for inhibitors of MERS-S pseudotyped particle cell entry (AID 1479147; calls by dose curve); settings: outcome: dose series up to 57.1 µM unless noted
[9] = Primary qHTS for inhibitors of MERS-S pseudo-typed particle cell entry (AID 1479149; calls by dose curve; further: nearly all actives have a fitted effect of over 60% in size)
[10] = Primary qHTS for Vero E6 cytotoxicity: counterscreen for inhibitors of SARS-S pseudo-typed particle cell entry (AID 1479150; calls by dose curve); settings: outcome: dose series up to 57.1 µM unless noted
[11] = Cytotoxicity counterscreen for inhibitors of SARS-CoV-2 cell entry (AID 1645845; calls by dose curve; further: nearly all actives have a fitted effect of over 50% in size)
Outline: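 After a 15 min room-temperature ATPLite 1step step, luminescence reflected ATP remaining in HEK293-ACE2 cells exposed to compound for 1 h plus 48 h at 37 C, with percent activity set by cell and no-cell controls.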

[12] = Primary qHTS to identify inhibitors of SARS-CoV-2 cell entry (AID 1645846; calls by dose curve; further: nearly all actives have a fitted effect of over 45% in size); settings: activity change, negative = inhibition: at 57.1 µM (top of the series) unless noted
Outline: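 Luminescence readout (Bright-Glo luciferase) 48 h after pseudoparticle addition. HEK293-ACE2 cells, 1500/well; compound pre-incubation 1 h; Normalized to spike PP and bald PP.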

[13] = molecular target: Glutathione peroxidase 1 (Homo sapiens) (UniProt P07203); assay: Primary qHTS Assay for Inhibitors of Recombinant Selenoprotein Glutathione Peroxidase 1 (GPX1) (AID 1845191); further: nearly all actives have a fitted effect of over 65% in size
Sequence of Glutathione peroxidase 1 (Homo sapiens) (P07203 whole entry, looked up): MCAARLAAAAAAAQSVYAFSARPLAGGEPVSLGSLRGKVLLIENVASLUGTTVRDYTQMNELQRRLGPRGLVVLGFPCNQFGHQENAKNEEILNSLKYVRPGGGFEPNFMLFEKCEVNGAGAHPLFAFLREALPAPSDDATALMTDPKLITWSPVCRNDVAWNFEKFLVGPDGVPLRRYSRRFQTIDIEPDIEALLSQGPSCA
Outline: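 GPX1 10 nM, GR 100 nM, GSH 1 mM, NADPH 0.5 mM, CHP 0.5 mM (final). 30-min cpd preincubation, RT. Ex340/Em450 read t=0, t=15 min.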

[14] = molecular target: Phospholipid hydroperoxide glutathione peroxidase GPX4 (Homo sapiens) (UniProt P36969); assay: Primary qHTS Assay for Inhibitors of Recombinant Selenoprotein Glutathione Peroxidase 4 (GPX4) (AID 1845192); further: nearly all actives have a fitted effect of over 65% in size
Sequence of Phospholipid hydroperoxide glutathione peroxidase GPX4 (Homo sapiens) (P36969 whole entry, looked up): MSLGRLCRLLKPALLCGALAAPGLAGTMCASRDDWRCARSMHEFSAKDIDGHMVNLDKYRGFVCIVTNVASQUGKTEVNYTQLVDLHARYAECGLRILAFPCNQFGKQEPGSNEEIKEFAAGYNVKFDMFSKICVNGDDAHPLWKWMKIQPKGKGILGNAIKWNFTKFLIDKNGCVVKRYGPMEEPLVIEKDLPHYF
Outline: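 qHTS, GR-coupled: GPX4 200 nM + cpd 30 min RT → GSH 1 mM, NADPH 0.5 mM, GR 100 nM → CHP 0.5 mM start; fluor 340/450 at t0 and t15 min; no-enzyme wells as control.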

KB-3-1 = assay: Cytotoxic Profiling of Annotated Libraries Using Quantitative High-Throughput Screening (AID 1296008); settings: Five cell lines viability, CellTiter-Glo ATP luminescence, 48-72 h; max response: stronger effect = lower value; further: nearly all actives have a fitted effect of over 60% in size
Outline: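 Compounds were pin-transferred onto cells and incubated 48 or 72 hr at 37 degree Celsius, 95% humidity. CellTiter-Glo was added, plates sat 10 min at room temperature, then ATP-coupled luminescence was imaged as the viability read-out.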

[15] = Drug repurposing screens with cells derived from glioblastoma tumor samples (AID 1345199); settings: GBM patient neurospheres viability, ATP luminescence, 48 h; Potency: tumour line A; series mostly up to 45.9 µM; further: nearly all actives have a fitted effect of over 40% in size
Outline: (§1)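 Primary testing used CD133+ neurospheres from four GBM patients, seven concentrations, 48 h exposure and ATP-based viability; confirmation added three slower-growing patient lines.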

astro = assay: as above; settings: viability, ATP luminescence, 48 h; series mostly up to 45.9 µM
Outline: as §1

[16] = molecular target: Luciferin 4-monooxygenase (Photinus pyralis) (UniProt P08659); assay: Biochemical firefly luciferase enzyme assay for NPC (AID 624030);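 further: purified P. pyralis luciferase at 10 nM with luciferin and ATP substrate; nearly all actives have a fitted effect of over 70% in size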
Sequence of Luciferin 4-monooxygenase (Photinus pyralis) (P08659 whole entry, looked up): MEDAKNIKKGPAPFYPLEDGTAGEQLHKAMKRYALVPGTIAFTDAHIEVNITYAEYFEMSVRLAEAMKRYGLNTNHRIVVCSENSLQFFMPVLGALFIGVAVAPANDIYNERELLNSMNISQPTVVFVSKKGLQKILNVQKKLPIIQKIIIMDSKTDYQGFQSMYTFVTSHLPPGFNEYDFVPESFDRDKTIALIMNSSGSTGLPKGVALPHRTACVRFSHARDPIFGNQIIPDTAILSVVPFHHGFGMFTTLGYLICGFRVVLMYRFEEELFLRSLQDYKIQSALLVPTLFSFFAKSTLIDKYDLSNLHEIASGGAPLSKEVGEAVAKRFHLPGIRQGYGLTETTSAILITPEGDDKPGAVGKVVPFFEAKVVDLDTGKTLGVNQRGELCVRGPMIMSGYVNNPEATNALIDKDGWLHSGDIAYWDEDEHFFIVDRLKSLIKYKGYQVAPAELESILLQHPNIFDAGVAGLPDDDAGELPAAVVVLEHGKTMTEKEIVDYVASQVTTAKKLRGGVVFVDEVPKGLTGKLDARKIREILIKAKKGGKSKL
Outline: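 Counter-screen for direct inhibition of the luciferase enzyme by approved-drug library compounds, run at 10 nM enzyme in 50 mM Tris acetate (final). Luminescence was read within 5 min of enzyme-buffer addition and normalized to PTC124 versus DMSO (0%).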

Compound | max response [1] | Potency [2] | Potency [3] | Potency [4] | Potency [5] | Potency [6] | Potency [7] | outcome [8] | Potency [9] | outcome [10] | Potency [11] | activity change, negative = inhibition [12] | Potency [13] | Potency [14] | max response (KB-3-1) | Potency [15] | Potency (astro) | Potency [16]
COC(=O)[C@H]1[C@@H](OC(=O)c2ccccc2)C[C@@H]2CC[C@H]1N2C | -15.4% (inactive) | inactive | inactive | inactive | inactive | inactive | inactive | inactive [at 114 µM] | inactive | inactive [at 114 µM] | inactive | -14.7% [at 114 µM] | inactive | inactive | 1.68% (inactive) | inactive | inactive | –
C[C@@H]1[C@H]2Cc3ccc(O)cc3[C@]1(C)CCN2C | -6.63% (inactive) | – | – | – | – | – | – | – | – | – | – | – | – | – | -14.3% (inactive) | inactive | inactive | –
C=CCC1([C@@H](C)CCC)C(=O)NC(=O)NC1=O | 0.546% (inactive) | inactive | – | – | – | – | – | – | – | – | – | – | – | – | -4.55% (inactive) | inactive | inactive | inactive

— PubChem BioAssay (NCATS)
